Source: the supplement of paper PMC9023506
Where a name gives a salt, the structure may show the parent alone.

Tested on: Danio rerio larvae (5 dpf)
Assay: habituation to 1-s acoustic pulses, difference vs DMSO (percentage points (treated minus DMSO)); higher = more of the behaviour than the DMSO vehicle control
Settings: 10 µM; exposure time: 3 h pre-incubation + 3 h imaging
Procedure: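 5-dpf wild-type zebrafish larvae were imaged in 96-well plates. They were treated with 190 Tocris FDA-approved drugs at 10 µM (1 µl/ml DMSO) for 3 h before and 3 h during imaging at 28.5 °C, 48 larvae per drug. Automated image analysis gave % time moving and optomotor responses. Values are drug group mean minus DMSO vehicle mean (n=844), in percentage points, for 10 behaviours.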

Going from `Nc1ncn([C@@H]2O[C@H](CO)[C@@H](O)[C@H]2O)c(=O)n1` [5-Azacytidine] to `NC(=O)c1ncn([C@@H]2O[C@H](CO)[C@@H](O)[C@H]2O)n1` [Ribavirin], the “habituation to 1-s acoustic pulses” value falls from 0.737 to -1.17.

First: COc1cc2ncnc(Nc3ccc(F)c(Cl)c3)c2cc1OCCCN1CCOCC1 [Iressa]
Second: COc1ccccc1OCC(O)CN1CCN(CC(=O)Nc2c(C)cccc2C)CC1 (stereo not given) [Ranolazine dihydrochloride]
The “habituation to 1-s acoustic pulses” value of the first is higher: 0.91 for the first, -4.45 for the second.

Going from `Nc1nc(Cl)nc2c1ncn2[C@@H]1O[C@H](CO)[C@@H](O)[C@@H]1F` [Clofarabine] to `CCCCCOC(=O)Nc1nc(=O)n([C@@H]2O[C@H](C)[C@@H](O)[C@H]2O)cc1F` [Capecitabine], the “habituation to 1-s acoustic pulses” value falls from -0.305 to -3.26.

Going from `COC(c1ccccc1)(c1ccccc1)[C@H](Oc1nc(C)cc(C)n1)C(=O)O` [Ambrisentan] to `CC/C(=C(\c1ccccc1)c1ccc(OCCN(C)C)cc1)c1ccccc1` [Tamoxifen citrate], the “habituation to 1-s acoustic pulses” value falls from 1.34 to -6.99.

Going from `CCCN(CCC)S(=O)(=O)c1ccc(C(=O)O)cc1` [Probenecid] to `Nc1nc2[nH]cc(CCc3ccc(C(=O)N[C@@H](CCC(=O)O)C(=O)O)cc3)c2c(=O)[nH]1` [Pemetrexed], the “habituation to 1-s acoustic pulses” value falls from 4.24 to -1.43.

First: CCc1ccc(CCOc2ccc(CC3SC(=O)NC3=O)cc2)nc1 (stereo not given) [Pioglitazone hydrochloride]
Second: CCCCc1nc(Cl)c(CO)n1Cc1ccc(-c2ccccc2-c2nnn[nH]2)cc1 [Losartan potassium]
The “habituation to 1-s acoustic pulses” value of the first is lower: 0.476 for the first, 0.91 for the second.

Going from `CN(C)CC/C=C1/c2ccccc2COc2ccc(CC(=O)O)cc21` [Olopatadine hydrochloride] to `Cc1ccc(O)c([C@H](CCN(C(C)C)C(C)C)c2ccccc2)c1` [Tolterodine L-tartrate], the “habituation to 1-s acoustic pulses” value falls from 0.997 to -4.35.

Compared with `CC#C[C@]1(O)CC[C@H]2[C@@H]3CCC4=CC(=O)CCC4=C3[C@@H](c3ccc(N(C)C)cc3)C[C@@]21C` [Mifepristone], `C#C[C@]1(O)CC[C@H]2[C@@H]3CCC4=CC(=O)CC[C@@H]4[C@H]3CC[C@@]21CC` [Levonorgestrel] is lower in “habituation to 1-s acoustic pulses” value: -0.152 for the first, -7.34 for the second.

Compared with `CC1(C)O[C@@H]2[C@@H](CO[C@@]3(COS(N)(=O)=O)OC(C)(C)O[C@@H]23)O1` [Topiramate], `CC(=O)O[C@]1(C(C)=O)CC[C@H]2[C@@H]3C=C(C)C4=CC(=O)CC[C@]4(C)[C@H]3CC[C@@]21C` [Megestrol Acetate] is higher in “habituation to 1-s acoustic pulses” value: -3.26 for the first, -2.13 for the second.

Going from `CN1CC(=O)N2[C@H](c3ccc4c(c3)OCO4)c3[nH]c4ccccc4c3C[C@@H]2C1=O` [Tadalafil] to `Cc1cc2c(s1)Nc1ccccc1N=C2N1CCN(C)CC1` [Olanzapine], the “habituation to 1-s acoustic pulses” value rises from -1.05 to 0.145.

Going from `OC(c1cc(C(F)(F)F)nc2c(C(F)(F)F)cccc12)C1CCCCN1` (stereo not given) [Mefloquine hydrochloride] to `CC(C)Nc1cccnc1N1CCN(C(=O)c2cc3cc(NS(C)(=O)=O)ccc3[nH]2)CC1` [Delavirdine mesylate], the “habituation to 1-s acoustic pulses” value falls from 0.613 to -7.61.

First: CCOC(=O)C1=C(C)NC(C)=C(C(=O)OC)C1c1cccc(Cl)c1Cl (stereo not given) [Felodipine]
Second: CCOc1nc2cccc(C(=O)O)c2n1Cc1ccc(-c2ccccc2-c2noc(=O)[nH]2)cc1 [Azilsartan]
The “habituation to 1-s acoustic pulses” value of the first is lower: -11.1 for the first, 6.99 for the second.

Going from `CC[C@H](C)C(=O)O[C@H]1C[C@@H](C)C=C2C=C[C@H](C)[C@H](CC[C@@H]3C[C@@H](O)CC(=O)O3)[C@H]21` [Lovastatin] to `CCc1c2c(nc3ccc(OC(=O)N4CCC(N5CCCCC5)CC4)cc13)-c1cc3c(c(=O)n1C2)COC(=O)[C@]3(O)CC`, the “habituation to 1-s acoustic pulses” value rises from -1.04 to 10.3.

Going from `CCc1nc(N)nc(N)c1-c1ccc(Cl)cc1` [Pyrimethamine] to `Cc1cccc(CN2CCN(C(c3ccccc3)c3ccc(Cl)cc3)CC2)c1` (stereo not given) [Meclizine dihydrochloride], the “habituation to 1-s acoustic pulses” value falls from 5.04 to -10.1.

First: CC(=O)Nc1ccc(O)cc1 [Acetaminophen]
Second: NC(=O)N1c2ccccc2C=Cc2ccccc21 [Carbamazepine]
The “habituation to 1-s acoustic pulses” value of the first is lower: -1.9 for the first, 2.65 for the second.

Going from `O=C(c1ccc(OCCN2CCCCC2)cc1)c1c(-c2ccc(O)cc2)sc2cc(O)ccc12` [Raloxifene hydrochloride] to `COc1ccc(-c2ccc3cc(C(=O)O)ccc3c2)cc1C12CC3CC(CC(C3)C1)C2` [Adapalene], the “habituation to 1-s acoustic pulses” value rises from 1.64 to 2.52.

Going from `Cc1nc(-c2ccc(OCC(C)C)c(C#N)c2)sc1C(=O)O` [Febuxostat] to `CC(C)c1nc(CN(C)C(=O)N[C@H](C(=O)N[C@@H](Cc2ccccc2)C[C@H](O)[C@H](Cc2ccccc2)NC(=O)OCc2cncs2)C(C)C)cs1` [Ritonavir], the “habituation to 1-s acoustic pulses” value rises from -2.75 to -0.262.

Compared with `C=CC(=O)N1CCC[C@@H](n2nc(-c3ccc(Oc4ccccc4)cc3)c3c(N)ncnc32)C1` [Ibrutinib], `CNC(=O)c1ccccc1Sc1ccc2c(/C=C/c3ccccn3)n[nH]c2c1` [Axitinib] is higher in “habituation to 1-s acoustic pulses” value: -7.68 for the first, -2.02 for the second.

Going from `COc1ccc(Cl)cc1C(=O)NCCc1ccc(S(=O)(=O)NC(=O)NC2CCCCC2)cc1` [Glibenclamide] to `CC(C)COCC(CN(Cc1ccccc1)c1ccccc1)N1CCCC1` (stereo not given) [Bepridil hydrochloride], the “habituation to 1-s acoustic pulses” value falls from -1.87 to -6.51.

First: N#C[C@@H]1C[C@@H]2C[C@@H]2N1C(=O)[C@@H](N)C12CC3CC(CC(O)(C3)C1)C2 [Saxagliptin hydrochloride]
Second: C#CCN[C@@H]1CCc2ccccc21 [Rasagiline mesylate]
The “habituation to 1-s acoustic pulses” value of the first is lower: 1.97 for the first, 2.65 for the second.
